These results are taken from paper PMC7862700, “An all-to-all approach to the identification of sequence-specific readers for epigenetic DNA modifications on cytosine”.

Assay in all cases: DAPPL (digital affinity profiling via proximity ligation, sequencing); 10 mM Tris-HCl pH 7.5, 50 mM NaCl, 1 mM DTT, 4% glycerol, room temperature, 30 min; GST-TFs on glutathione beads, 16-mer random dsDNA library, 0.1% formaldehyde crosslink after washing; high values mean tight binding
The target of one assay is T1, FEV (Homo sapiens, UniProt Q99581 1-238).
T1 sequence: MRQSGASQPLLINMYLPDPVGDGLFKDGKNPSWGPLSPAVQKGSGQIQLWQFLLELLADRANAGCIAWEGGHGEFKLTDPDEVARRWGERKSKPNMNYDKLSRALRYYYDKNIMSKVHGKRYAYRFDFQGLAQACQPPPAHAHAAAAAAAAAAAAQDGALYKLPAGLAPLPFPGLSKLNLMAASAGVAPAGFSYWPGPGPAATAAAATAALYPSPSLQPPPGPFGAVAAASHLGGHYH
Particulars: protein: recombinant; tags: N-terminal GST; dsDNA, one strand shown. The method, boiled down: (§1)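 Each value of binding signal is a hexamer's read frequency for a factor divided by the same hexamer's frequency in the tag-only sample. Barcoded, bead-captured GST fusions of human transcription factors made in yeast were pooled with that sample and incubated with 200 nmole of a random double-stranded 16-mer DNA library in Tris/NaCl/DTT/glycerol buffer at room temperature for 30 min. Washing, 0.1% formaldehyde crosslinking, proximity ligation, PCR and Illumina NextSeq500 sequencing followed.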

Another assay has as its target ETV5 (Homo sapiens, UniProt P41161 1-510). Particulars: protein: recombinant; tags: N-terminal GST; dsDNA, one strand shown. The method, boiled down: as §1
For the next assay, the target named is HSF1 (Homo sapiens, UniProt Q00613 1-529). As to conditions: protein: recombinant; tags: N-terminal GST; chain copies: 3; dsDNA, one strand shown. The method, boiled down:
as §1

The target of the next assay is T2, SPIC (Homo sapiens, UniProt Q8N5J4 1-248).
T2 sequence: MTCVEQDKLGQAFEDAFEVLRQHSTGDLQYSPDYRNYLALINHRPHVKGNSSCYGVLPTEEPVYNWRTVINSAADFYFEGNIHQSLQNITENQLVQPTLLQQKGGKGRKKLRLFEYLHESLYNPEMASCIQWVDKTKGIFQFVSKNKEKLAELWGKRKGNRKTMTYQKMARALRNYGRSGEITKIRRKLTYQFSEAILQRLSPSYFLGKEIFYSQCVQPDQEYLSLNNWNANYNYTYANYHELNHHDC
As to conditions: protein: recombinant; tags: N-terminal GST; dsDNA, one strand shown. In short, it runs like this: as §1

A further assay has as its target ELF4 (Homo sapiens, UniProt Q99607 1-663). As to conditions: protein: recombinant; tags: N-terminal GST; dsDNA, one strand shown. In short, it runs like this:
as §1

The next assay addresses T3, ELK4 (Homo sapiens, UniProt P28324-2 1-405).
T3 sequence: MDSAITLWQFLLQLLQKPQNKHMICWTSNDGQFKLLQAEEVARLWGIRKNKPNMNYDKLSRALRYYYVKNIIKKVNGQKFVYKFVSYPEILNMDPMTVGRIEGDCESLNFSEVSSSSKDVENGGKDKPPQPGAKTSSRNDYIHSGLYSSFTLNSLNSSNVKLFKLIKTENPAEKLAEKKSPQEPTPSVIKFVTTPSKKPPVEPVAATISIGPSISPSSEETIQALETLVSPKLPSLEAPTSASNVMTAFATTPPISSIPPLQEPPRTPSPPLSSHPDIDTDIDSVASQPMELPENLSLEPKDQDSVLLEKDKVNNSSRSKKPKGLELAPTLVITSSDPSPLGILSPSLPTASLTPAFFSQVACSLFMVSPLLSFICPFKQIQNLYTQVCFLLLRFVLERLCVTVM
Particulars: protein: recombinant; tags: N-terminal GST; dsDNA, one strand shown. In short, it runs like this: as §1

Another assay addresses T4, ETV2 (Homo sapiens, UniProt O00321 1-342).
T4 sequence: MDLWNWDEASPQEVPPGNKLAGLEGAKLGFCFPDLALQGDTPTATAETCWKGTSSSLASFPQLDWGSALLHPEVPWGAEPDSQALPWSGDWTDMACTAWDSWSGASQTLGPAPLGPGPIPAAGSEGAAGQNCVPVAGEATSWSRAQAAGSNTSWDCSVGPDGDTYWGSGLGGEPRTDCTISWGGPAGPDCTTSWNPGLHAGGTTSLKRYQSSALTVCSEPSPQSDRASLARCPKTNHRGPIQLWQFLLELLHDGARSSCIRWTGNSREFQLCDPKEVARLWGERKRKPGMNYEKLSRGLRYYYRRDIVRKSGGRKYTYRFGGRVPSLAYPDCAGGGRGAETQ
As to conditions: protein: recombinant; tags: N-terminal GST; dsDNA, one strand shown. In short, it runs like this: as §1

Another assay deals with T5, ELF3 (Homo sapiens, UniProt P78545 1-371).
T5 sequence: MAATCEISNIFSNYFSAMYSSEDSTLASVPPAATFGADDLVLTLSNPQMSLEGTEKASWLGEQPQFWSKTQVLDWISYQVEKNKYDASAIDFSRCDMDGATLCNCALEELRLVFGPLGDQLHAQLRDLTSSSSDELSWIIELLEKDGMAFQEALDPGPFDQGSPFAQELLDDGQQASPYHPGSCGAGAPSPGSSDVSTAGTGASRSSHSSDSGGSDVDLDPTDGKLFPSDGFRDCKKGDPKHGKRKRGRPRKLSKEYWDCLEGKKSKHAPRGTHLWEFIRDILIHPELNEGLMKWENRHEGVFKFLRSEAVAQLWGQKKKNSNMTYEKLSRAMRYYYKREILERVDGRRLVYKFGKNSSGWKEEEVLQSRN
As to conditions: protein: recombinant; tags: N-terminal GST; dsDNA, one strand shown. The method, boiled down: as §1

A further assay concerns the target CRX (Homo sapiens, UniProt O43186 1-299). Particulars: protein: recombinant; tags: N-terminal GST; dsDNA, one strand shown. In short, it runs like this:
as §1

The target of another assay is ETV1 (Homo sapiens, UniProt P50549 1-477). Particulars: protein: recombinant; tags: N-terminal GST; dsDNA, one strand shown. In short, it runs like this: as §1
ETV1, sequence (P50549 whole entry): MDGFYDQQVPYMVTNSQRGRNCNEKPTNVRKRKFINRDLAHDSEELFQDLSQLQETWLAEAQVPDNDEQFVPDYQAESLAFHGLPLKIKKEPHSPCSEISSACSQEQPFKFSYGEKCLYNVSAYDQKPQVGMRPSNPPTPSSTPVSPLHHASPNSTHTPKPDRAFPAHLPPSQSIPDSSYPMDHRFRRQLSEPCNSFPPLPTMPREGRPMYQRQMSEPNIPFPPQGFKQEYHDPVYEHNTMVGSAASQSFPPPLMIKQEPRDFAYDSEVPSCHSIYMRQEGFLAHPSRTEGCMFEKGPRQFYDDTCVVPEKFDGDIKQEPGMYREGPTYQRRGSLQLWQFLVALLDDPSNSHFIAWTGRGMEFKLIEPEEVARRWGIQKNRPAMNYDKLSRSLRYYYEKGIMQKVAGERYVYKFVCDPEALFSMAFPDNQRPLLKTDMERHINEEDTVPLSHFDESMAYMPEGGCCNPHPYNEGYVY
In another assay the target is T6, ERF (Homo sapiens, UniProt P50548 1-548).
T6 sequence: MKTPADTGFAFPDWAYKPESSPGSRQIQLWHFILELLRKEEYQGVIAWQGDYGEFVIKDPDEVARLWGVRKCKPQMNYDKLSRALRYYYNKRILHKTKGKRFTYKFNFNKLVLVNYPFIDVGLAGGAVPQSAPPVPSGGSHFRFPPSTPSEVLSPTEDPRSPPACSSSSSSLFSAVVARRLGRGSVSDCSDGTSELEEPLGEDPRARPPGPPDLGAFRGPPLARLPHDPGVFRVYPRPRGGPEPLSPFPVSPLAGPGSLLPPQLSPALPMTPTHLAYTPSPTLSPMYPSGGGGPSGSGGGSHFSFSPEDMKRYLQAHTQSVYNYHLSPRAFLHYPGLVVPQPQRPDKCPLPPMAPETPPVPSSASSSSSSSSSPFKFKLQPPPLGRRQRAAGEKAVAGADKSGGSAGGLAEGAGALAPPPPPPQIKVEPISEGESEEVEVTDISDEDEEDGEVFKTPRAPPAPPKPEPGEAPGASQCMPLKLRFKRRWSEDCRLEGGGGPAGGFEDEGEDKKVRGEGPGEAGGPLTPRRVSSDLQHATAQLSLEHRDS
As to conditions: protein: recombinant; tags: N-terminal GST; dsDNA, one strand shown. In short, it runs like this: as §1

A further assay has as its target T7, ETV3L (Homo sapiens, UniProt Q6ZN32 1-361).
T7 sequence: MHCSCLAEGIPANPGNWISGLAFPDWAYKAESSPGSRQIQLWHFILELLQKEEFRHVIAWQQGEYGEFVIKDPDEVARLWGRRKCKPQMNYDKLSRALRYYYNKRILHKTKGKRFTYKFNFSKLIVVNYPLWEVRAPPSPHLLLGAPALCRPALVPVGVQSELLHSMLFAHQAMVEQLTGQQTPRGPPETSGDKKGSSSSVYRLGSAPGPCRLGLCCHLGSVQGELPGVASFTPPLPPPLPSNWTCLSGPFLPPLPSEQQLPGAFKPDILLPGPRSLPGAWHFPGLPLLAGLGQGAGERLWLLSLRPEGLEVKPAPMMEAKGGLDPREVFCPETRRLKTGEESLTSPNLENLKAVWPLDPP
Particulars: protein: recombinant; tags: N-terminal GST; dsDNA, one strand shown. The method, boiled down:
as §1

The next assay concerns the target T8, ETS2 (Homo sapiens, UniProt P15036 1-469).
T8 sequence: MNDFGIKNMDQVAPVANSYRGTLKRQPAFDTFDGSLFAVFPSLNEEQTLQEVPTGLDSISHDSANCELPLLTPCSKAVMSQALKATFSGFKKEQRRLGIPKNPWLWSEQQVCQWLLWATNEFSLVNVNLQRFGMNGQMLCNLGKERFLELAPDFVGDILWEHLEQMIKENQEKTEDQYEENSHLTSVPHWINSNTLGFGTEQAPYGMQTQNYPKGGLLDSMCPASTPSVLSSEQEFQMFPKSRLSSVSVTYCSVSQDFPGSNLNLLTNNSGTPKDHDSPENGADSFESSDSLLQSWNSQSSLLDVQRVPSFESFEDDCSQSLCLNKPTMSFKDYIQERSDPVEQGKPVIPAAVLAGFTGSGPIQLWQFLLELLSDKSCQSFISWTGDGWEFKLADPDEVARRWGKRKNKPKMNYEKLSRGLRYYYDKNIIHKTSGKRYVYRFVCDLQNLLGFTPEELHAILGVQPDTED
Particulars: protein: recombinant; tags: N-terminal GST; dsDNA, one strand shown. In short, it runs like this:
as §1

In another assay the target is T9, SPDEF (Homo sapiens, UniProt O95238 1-335).
T9 sequence: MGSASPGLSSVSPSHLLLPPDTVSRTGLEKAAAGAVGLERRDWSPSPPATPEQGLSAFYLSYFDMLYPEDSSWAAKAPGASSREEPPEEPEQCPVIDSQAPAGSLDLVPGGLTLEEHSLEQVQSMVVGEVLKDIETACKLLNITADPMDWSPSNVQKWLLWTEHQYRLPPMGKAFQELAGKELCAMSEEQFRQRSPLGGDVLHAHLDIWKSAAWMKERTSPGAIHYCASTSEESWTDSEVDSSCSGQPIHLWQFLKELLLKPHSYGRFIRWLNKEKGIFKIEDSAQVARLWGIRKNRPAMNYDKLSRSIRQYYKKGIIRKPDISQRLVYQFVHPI
Particulars: protein: recombinant; tags: N-terminal GST; dsDNA, one strand shown. In short, it runs like this: as §1

The target of another assay is T10, ETV7 (Homo sapiens, UniProt Q9Y603 1-341).
T10 sequence: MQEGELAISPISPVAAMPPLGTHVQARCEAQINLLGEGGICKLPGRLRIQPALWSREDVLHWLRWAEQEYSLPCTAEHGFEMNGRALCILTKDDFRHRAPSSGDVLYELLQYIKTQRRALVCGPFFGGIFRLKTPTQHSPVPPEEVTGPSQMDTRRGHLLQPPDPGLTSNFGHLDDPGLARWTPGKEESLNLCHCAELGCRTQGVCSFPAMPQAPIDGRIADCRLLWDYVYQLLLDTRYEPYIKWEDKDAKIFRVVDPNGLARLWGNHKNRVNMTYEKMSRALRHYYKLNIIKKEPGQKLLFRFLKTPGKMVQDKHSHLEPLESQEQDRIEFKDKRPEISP
As to conditions: protein: recombinant; tags: N-terminal GST; dsDNA, one strand shown. In short, it runs like this:
as §1

The target in the next assay is T11, ELF5 (Homo sapiens, UniProt Q9UKW6-2 1-255).
T11 sequence: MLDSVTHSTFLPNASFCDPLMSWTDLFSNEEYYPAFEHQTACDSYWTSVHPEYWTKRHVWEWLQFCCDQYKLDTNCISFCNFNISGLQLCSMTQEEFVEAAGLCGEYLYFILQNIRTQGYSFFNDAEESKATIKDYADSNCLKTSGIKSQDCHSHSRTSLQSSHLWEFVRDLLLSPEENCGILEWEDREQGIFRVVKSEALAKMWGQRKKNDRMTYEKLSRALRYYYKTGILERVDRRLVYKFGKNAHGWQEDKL
As to conditions: protein: recombinant; tags: N-terminal GST; dsDNA, one strand shown. In short, it runs like this:
as §1

Another assay has as its target T12, ETV3 (Homo sapiens, UniProt P41162-2 1-143).
T12 sequence: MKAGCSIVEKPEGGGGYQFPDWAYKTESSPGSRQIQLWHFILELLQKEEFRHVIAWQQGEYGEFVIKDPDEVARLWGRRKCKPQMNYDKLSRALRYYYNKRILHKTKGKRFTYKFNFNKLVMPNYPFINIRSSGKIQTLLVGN
As to conditions: protein: recombinant; tags: N-terminal GST; dsDNA, one strand shown. In short, it runs like this:
as §1

For the next assay, the target named is ETV6 (Homo sapiens, UniProt P41212 1-452). As to conditions: protein: recombinant; tags: N-terminal GST; dsDNA, one strand shown. The method, boiled down:
as §1

CRX, sequence (O43186 whole entry): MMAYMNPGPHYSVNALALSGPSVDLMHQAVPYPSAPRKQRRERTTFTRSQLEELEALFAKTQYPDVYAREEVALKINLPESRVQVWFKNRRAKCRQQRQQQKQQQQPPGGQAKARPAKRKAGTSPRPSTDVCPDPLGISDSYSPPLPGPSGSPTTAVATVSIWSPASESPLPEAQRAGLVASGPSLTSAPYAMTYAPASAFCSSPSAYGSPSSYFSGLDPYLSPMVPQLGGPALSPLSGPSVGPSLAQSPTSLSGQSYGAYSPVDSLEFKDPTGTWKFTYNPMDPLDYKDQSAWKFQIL
HSF1, sequence (Q00613 whole entry): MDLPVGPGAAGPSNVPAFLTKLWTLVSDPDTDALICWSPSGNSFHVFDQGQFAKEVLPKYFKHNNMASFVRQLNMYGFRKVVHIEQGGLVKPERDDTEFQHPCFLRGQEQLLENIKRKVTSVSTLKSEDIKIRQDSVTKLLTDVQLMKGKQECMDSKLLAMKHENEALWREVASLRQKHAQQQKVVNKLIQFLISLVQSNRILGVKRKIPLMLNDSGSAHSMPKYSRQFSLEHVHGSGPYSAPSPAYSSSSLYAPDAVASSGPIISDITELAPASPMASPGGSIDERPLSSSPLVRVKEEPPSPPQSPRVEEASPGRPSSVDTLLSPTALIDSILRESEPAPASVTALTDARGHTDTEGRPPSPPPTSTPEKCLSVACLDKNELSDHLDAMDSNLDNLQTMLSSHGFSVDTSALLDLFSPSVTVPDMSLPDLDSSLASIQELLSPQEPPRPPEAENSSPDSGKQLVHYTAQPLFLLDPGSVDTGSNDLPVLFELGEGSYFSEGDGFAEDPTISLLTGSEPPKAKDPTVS
ETV6, sequence (P41212 whole entry): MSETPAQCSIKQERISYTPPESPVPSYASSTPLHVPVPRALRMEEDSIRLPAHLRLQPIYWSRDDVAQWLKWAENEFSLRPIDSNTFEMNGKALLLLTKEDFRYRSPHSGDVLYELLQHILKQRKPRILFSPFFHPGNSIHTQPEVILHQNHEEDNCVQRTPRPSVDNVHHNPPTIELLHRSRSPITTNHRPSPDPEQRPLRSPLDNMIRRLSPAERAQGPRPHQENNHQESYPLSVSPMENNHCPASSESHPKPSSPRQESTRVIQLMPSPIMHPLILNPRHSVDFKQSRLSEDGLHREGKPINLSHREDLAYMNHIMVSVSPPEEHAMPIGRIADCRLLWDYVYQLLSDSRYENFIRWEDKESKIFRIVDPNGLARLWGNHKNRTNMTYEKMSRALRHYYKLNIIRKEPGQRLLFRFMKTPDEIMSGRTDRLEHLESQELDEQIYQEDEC
ELF4, sequence (Q99607 whole entry): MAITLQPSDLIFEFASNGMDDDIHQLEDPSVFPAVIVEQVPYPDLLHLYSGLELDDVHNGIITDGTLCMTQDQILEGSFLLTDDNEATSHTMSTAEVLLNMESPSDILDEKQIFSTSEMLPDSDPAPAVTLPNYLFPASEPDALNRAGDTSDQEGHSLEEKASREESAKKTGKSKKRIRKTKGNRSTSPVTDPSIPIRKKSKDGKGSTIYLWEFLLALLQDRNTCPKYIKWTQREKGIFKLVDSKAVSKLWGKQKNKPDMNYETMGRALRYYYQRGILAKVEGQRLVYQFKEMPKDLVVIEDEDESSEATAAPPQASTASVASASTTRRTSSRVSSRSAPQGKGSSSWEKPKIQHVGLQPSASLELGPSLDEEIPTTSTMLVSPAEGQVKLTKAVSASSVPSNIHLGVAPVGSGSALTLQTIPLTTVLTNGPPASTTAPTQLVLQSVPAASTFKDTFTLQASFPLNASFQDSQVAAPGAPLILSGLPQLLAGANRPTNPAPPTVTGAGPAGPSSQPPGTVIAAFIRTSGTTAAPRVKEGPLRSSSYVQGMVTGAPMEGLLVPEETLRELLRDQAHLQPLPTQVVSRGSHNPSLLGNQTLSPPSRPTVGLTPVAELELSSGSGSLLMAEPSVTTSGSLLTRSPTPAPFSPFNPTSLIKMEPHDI
ETV5, sequence (P41161 whole entry): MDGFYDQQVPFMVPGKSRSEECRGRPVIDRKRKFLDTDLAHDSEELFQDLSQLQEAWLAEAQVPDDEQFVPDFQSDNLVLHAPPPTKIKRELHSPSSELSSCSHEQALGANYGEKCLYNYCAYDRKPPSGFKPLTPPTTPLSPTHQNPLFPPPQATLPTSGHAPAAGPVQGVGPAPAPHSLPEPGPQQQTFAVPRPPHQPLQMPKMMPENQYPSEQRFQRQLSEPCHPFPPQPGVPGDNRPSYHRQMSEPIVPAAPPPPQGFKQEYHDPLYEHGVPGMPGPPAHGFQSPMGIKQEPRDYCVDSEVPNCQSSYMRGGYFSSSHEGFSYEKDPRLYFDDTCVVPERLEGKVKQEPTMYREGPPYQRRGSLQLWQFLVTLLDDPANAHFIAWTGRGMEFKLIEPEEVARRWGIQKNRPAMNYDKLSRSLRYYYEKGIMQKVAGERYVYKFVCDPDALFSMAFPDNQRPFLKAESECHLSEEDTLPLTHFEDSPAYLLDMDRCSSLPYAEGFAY

For the sequence TTTGCC, the binding signal in the assay with FEV was 1.26 fold enrichment (6-mer frequency, TF over GST control); with ETV5, 1.26 fold enrichment (6-mer frequency, TF over GST control); with HSF1 it was 1.24 fold enrichment (6-mer frequency, TF over GST control); with SPIC, 1.31 fold enrichment (6-mer frequency, TF over GST control); with ELF4, 1.29 fold enrichment (6-mer frequency, TF over GST control); with ELK4, 1.37 fold enrichment (6-mer frequency, TF over GST control). In addition, the binding signal with ETV2 was 1.29 fold enrichment (6-mer frequency, TF over GST control); with ELF3, 1.47 fold enrichment (6-mer frequency, TF over GST control); with CRX, 1.32 fold enrichment (6-mer frequency, TF over GST control); with ETV1, 1.33 fold enrichment (6-mer frequency, TF over GST control); with ERF it was 1.31 fold enrichment (6-mer frequency, TF over GST control); with ETV3L, 1.2 fold enrichment (6-mer frequency, TF over GST control). For the same sequence, the binding signal is 1.32 fold enrichment (6-mer frequency, TF over GST control) with ETS2; 1.21 fold enrichment (6-mer frequency, TF over GST control) with SPDEF; 1.26 fold enrichment (6-mer frequency, TF over GST control) in the assay with ETV7; 1.2 fold enrichment (6-mer frequency, TF over GST control) with ELF5; 1.32 fold enrichment (6-mer frequency, TF over GST control) with ETV3; 1.11 fold enrichment (6-mer frequency, TF over GST control) with ETV6.
